Drawing on ChEMBL document CHEMBL3988442, “University of Dundee, Small-Polar-MMV Screening Library” (2021), this text covers Percent Effect for eleven compounds.

For some of these results: Measured potencies and affinities stand elsewhere.

What all share (set-up): scale not given: direction of the effect not stated beside the values
For test [1], the target named is Protein translocase subunit SecA (Escherichia coli (strain K12)) (UniProt P10408). In words: Assay to Identify E. coli SecA ATPase Inhibitors. The format is functional. The following applies: 30 µM.
Chain of Protein translocase subunit SecA (Escherichia coli (strain K12)) (P10408 whole entry): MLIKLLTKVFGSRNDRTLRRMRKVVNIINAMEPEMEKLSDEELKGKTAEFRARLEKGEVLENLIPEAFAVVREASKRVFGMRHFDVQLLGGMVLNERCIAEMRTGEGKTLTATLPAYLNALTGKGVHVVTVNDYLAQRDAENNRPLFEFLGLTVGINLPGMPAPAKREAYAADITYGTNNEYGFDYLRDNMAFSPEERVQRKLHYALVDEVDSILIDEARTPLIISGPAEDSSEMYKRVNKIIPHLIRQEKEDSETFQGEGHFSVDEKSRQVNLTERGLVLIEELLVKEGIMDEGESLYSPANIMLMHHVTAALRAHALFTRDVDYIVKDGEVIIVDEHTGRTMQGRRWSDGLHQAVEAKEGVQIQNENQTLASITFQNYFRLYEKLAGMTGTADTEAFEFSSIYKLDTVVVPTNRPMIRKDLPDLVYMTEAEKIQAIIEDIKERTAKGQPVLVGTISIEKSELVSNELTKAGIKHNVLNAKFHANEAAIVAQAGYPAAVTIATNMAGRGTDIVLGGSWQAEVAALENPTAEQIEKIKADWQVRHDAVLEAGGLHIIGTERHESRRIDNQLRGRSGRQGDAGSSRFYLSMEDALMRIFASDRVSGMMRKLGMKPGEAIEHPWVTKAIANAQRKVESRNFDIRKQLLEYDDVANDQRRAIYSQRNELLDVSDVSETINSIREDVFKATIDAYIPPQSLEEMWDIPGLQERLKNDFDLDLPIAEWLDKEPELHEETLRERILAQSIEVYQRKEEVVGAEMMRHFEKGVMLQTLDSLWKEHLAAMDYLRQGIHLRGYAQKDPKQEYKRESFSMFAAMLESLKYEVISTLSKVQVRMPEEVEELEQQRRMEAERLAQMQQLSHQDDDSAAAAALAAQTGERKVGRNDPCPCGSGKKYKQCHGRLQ
Test [2] has as its target T1, Ubiquitin-activating enzyme e1, putative (Leishmania donovani (strain BPK282A1)) (UniProt E9BSI1).
T1 sequence (whole entry): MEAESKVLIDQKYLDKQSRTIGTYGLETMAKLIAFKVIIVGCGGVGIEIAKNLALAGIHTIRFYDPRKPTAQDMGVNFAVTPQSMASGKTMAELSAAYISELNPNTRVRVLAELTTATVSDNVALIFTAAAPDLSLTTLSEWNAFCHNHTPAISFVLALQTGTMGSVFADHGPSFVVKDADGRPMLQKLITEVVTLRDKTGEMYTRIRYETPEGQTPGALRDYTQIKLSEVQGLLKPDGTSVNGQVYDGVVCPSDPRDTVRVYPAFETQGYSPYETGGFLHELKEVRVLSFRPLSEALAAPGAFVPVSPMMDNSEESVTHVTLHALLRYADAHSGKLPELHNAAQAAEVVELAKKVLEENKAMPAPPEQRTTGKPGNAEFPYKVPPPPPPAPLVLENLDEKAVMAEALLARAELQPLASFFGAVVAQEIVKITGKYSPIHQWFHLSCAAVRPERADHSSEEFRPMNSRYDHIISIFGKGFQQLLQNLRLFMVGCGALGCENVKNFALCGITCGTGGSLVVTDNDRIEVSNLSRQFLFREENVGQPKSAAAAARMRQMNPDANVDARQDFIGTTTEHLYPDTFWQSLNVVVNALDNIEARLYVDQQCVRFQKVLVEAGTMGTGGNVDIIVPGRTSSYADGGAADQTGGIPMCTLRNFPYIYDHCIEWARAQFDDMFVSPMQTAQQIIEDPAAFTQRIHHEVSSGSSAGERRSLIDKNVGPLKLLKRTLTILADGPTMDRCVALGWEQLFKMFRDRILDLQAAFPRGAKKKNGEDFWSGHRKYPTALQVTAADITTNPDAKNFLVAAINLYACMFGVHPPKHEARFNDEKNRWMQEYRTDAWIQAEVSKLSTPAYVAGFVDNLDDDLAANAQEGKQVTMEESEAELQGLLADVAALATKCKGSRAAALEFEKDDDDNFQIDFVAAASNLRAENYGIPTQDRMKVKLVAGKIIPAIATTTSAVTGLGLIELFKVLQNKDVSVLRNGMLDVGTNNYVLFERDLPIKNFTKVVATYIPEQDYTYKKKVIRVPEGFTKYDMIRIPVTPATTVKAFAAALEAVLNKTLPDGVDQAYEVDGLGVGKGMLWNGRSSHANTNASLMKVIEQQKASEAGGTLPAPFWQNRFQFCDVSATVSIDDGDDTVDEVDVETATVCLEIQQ
In words: Leishmania donovani Ubiquitin Activating Enzyme (LdE1). The format is functional. Conditions: 30 µM.

Test [3] concerns the target AMP-activated protein kinase, AMPK (Homo sapiens) (UniProt P54646+O43741+P54619+Q9UGJ0+Q9Y478+Q13131+Q9UGI9). Kind of test: AMP-dependent Kinase enzyme assay. An in vitro enzyme assay that detects ADP turnover that is directly proportional to AMPK activity. This uses naive AMPK that is activated during the assay with MK-8722. The format is functional. Conditions: 30 µM.

Test [4] concerns the target Sialic acid-binding Ig-like lectin 9 (Homo sapiens) (UniProt Q9Y336). In words: Hs-Siglec9 ALPHAscreen SOP 20170721. The following applies: 10 µM.
The subject of a further test is Trypanosoma cruzi. Kind of test: Trypanosoma cruzi phosphomannomutase and mannose-1-phosphate guanylyltransferase assay. The format is functional. The following applies: 10 µM.
The target of test [5] is T2, Arginase-2, mitochondrial (Homo sapiens) (UniProt P78540).
T2 sequence (whole entry): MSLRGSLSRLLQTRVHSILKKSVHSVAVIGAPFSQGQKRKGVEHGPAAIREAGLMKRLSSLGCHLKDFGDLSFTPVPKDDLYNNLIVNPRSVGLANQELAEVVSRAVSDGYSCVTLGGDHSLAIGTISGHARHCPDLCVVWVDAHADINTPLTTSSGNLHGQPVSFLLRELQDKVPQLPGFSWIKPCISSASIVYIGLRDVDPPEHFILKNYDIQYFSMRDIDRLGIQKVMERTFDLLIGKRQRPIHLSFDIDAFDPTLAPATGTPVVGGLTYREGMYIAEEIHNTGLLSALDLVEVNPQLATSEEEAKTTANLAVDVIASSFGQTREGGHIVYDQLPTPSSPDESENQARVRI
In words: in vitro enzyme assay to detect the production of urea directly proportional to the activity of Arginase II. Note: in the data most compounds retested in dose-response had high values. The format is functional. The following applies: 33.3 µM.

The target of test [6] is T3, Proteasome subunit beta (Trypanosoma cruzi) (UniProt O96673).
T3 sequence (whole entry): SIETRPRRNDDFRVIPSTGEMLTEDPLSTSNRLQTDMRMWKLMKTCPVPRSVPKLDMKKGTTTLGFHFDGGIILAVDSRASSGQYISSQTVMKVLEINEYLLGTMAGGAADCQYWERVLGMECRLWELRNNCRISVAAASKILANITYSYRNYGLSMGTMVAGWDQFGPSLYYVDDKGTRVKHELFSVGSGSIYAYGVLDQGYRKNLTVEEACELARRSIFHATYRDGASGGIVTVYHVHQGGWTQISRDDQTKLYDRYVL
In words: Trypanosoma cruzi proteasome chymotrypsin-like activity (TcProtChymo) assay. Note: in the data most compounds retested in dose-response had high values. The format is functional. Conditions: 9.37 µM.

The species entered for the next test is Homo sapiens. In words: To identify inhibition of the IFN signalling (Jak-Stat) pathway via expression of an eGFP reporter gene under the control of an IFN-stimulated response element (ISRE) containing MxA promoter. The format is functional. Conditions: 30 µM.
In test [7] the target is T4, Tyrosyl-tRNA synthetase, putative (Trypanosoma cruzi (strain CL Brener)) (UniProt Q4DSP6).
T4 sequence (whole entry): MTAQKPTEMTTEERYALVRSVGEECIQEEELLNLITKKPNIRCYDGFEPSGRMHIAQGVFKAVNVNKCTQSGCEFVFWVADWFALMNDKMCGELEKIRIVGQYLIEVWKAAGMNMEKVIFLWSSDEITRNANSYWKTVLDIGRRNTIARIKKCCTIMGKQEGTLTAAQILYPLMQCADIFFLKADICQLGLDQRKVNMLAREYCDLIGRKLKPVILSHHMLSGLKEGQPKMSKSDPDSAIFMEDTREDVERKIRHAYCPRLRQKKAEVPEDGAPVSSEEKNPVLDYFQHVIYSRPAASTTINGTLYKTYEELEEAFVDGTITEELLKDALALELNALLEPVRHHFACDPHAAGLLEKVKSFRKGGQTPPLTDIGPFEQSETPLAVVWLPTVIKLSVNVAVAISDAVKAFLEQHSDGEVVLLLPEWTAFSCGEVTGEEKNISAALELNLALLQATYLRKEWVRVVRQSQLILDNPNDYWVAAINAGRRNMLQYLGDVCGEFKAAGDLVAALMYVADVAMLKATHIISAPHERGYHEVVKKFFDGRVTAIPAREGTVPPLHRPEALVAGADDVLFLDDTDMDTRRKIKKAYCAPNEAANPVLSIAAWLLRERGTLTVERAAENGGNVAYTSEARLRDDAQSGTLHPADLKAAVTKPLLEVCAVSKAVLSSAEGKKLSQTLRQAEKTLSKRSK
In words: Trypanosoma cruzi tyrosyl tRNA synthetase (TcYRS) _High Tyrosine SOP. Note: in the data most compounds retested in dose-response had high values. The following applies: 30 µM. The format is functional.

Test [8] concerns the target T4, Tyrosyl-tRNA synthetase, putative (Trypanosoma cruzi (strain CL Brener)). In words: Trypanosoma cruzi tyrosyl tRNA synthetase (TcYRS) SOP. The format is functional. The following applies: 30 µM.
Test [9] deals with Chromo domain-containing protein 1 (Saccharomyces cerevisiae (strain ATCC 204508 / S288c) (Baker's yeast)) (UniProt P32657). In words: ScCHD-1 Enzyme Inhibition Assay. Note: in the data most compounds retested in dose-response had high values. The format is functional. The following applies: 30 µM.
Chain of Chromo domain-containing protein 1 (Saccharomyces cerevisiae (strain ATCC 204508 / S288c) (Baker's yeast)) (P32657 whole entry, the tested form may be a part): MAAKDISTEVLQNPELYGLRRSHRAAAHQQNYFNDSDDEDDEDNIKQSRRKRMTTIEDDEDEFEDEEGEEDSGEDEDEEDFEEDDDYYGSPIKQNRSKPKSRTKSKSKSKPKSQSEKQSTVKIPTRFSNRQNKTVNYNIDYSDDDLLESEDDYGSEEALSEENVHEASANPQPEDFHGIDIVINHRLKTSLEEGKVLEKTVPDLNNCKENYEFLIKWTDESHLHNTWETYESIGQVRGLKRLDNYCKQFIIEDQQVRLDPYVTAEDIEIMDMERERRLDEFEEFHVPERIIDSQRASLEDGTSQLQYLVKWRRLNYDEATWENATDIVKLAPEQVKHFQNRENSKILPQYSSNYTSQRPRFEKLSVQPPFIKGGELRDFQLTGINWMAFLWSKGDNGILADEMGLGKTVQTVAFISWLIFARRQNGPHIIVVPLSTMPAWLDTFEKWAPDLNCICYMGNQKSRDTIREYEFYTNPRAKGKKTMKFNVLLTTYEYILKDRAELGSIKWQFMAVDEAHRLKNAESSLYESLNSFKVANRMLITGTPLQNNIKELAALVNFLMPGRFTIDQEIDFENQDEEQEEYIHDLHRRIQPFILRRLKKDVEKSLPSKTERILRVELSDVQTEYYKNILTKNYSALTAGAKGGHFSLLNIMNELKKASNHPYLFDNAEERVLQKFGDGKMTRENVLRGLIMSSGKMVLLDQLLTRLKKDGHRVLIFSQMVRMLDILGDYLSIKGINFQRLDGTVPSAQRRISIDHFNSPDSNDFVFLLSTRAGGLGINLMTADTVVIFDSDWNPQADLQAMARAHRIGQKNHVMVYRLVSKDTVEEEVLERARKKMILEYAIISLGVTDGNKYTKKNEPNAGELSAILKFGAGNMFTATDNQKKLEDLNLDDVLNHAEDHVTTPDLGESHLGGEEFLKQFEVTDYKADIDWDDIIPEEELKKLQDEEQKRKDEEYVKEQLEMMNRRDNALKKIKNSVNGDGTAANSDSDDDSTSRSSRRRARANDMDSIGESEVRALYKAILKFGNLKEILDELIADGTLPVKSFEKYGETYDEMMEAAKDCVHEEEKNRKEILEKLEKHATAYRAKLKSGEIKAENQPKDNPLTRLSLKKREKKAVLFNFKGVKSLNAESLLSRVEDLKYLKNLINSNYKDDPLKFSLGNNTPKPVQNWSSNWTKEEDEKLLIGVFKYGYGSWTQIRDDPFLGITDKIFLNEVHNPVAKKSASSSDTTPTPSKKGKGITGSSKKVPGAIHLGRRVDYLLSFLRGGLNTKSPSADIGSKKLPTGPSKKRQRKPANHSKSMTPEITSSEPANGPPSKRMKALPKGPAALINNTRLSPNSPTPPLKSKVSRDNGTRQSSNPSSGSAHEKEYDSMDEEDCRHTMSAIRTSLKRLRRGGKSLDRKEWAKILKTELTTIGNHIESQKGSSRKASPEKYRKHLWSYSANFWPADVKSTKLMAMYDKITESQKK

Chain of Sialic acid-binding Ig-like lectin 9 (Homo sapiens) (Q9Y336 whole entry): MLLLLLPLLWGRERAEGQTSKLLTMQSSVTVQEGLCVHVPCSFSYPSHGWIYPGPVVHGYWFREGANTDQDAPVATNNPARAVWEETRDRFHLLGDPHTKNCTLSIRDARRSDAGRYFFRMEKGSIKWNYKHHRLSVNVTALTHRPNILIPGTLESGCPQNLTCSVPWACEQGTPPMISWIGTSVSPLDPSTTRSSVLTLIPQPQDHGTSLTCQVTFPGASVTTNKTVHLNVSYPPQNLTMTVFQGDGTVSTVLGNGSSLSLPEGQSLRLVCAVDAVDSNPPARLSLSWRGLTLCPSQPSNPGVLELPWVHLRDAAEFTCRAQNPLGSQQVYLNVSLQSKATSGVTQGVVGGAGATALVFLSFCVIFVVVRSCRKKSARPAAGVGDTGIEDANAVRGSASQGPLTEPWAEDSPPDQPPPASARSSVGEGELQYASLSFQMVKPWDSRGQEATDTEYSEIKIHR

`CCn1cnnc1CNC(=O)NCC(c1cccs1)N1CCCC1` (stereo unspecified): the Percent Effect in [1] is -2.72%; in test [2] it was 18.2%; in test [3] it was 0.236%; in test [4] it was 9.73%; in the test on Trypanosoma cruzi it was 2.43%; in test [5], -1.42%. In addition, the Percent Effect in [6] is 8.11%; in the test filed under Homo sapiens, 10.8%; in test [7] it was 5.83%; in [8], 19.5%; in test [9] it was -6.68%.

`CC(NC(=O)NCCCn1ccnc1)c1ccc2c(c1)CCC(=O)N2` (stereo unspecified): the Percent Effect is -5.85% in test [1]; 22.8% in [2]; 0.7% in test [3]; -8% in [4]; 8.4% in the test on Trypanosoma cruzi; -2.66% in [5]. Besides, the Percent Effect was 13% in test [6]; 10.8% in the test listed under Homo sapiens; 5.42% in [7]; 24.1% in test [8]; -6.95% in [9].

With `CN(C)S(=O)(=O)N1CCC(Oc2ccccn2)CC1`, the Percent Effect in [1] is -2.83%; in test [2], 2.6%; in [3], 2.73%; in test [4] it was -0.581%; with Trypanosoma cruzi, -6.41%; in test [5] it was -7.1%. In addition, the Percent Effect in [6] was 14.1%; in the test filed under Homo sapiens, -7.21%; in test [7] it was 6.35%; in test [8], -1.28%; in [9], -7.73%.

For the compound `CNC(=O)[C@H]1CO[C@H]2CCN(Cc3ccc4ccccc4n3)C[C@H]2C1`, the Percent Effect is -4.79% in test [1]; 8.11% in test [2]; 7.95% in test [3]; -3.25% in test [4]; -3.62% with Trypanosoma cruzi; 9.87% in test [5]. For the same compound, the Percent Effect in [6] is 18.8%; in the test listed under Homo sapiens, -14.1%; in [7], 2.16%; in test [8] it was 15.4%; in [9] it was 1.01%.

With `O=C(c1csc(-c2cccs2)n1)N1CCCC1Cn1cccn1` (stereo unspecified), the Percent Effect in [1] is -3.61%; in test [2], 10.5%; in [3] it was -6.24%; in test [4], 3.2%; with Trypanosoma cruzi it was -3.83%; in test [5], 1.08%. The Percent Effect in test [6] was -4.99%; in the test listed under Homo sapiens it was -2.06%; in test [7], 3.45%; in test [8] it was 6.17%; in test [9], 0.105%.

For the compound `COc1ccc(CN2CCC3(CC2)CCN(c2ncccn2)CC3)cc1`, the Percent Effect in test [1] was -2.42%; in [2], 2.7%; in test [3] it was 0.552%; in [4], 4.9%; in the test on Trypanosoma cruzi it was 5.57%; in test [5], 8.6%. Moreover, the Percent Effect is 1.29% in [6]; -26.6% in the test listed under Homo sapiens; 0% in test [7]; 5.13% in [8]; 6.6% in test [9].

With `CC(C)N1Cc2c(C(=O)N3CCOCC3)nn(C)c2C1`, the Percent Effect in [1] is -3.37%; in [2] it was -2.7%; in test [3], 4.04%; in test [4], 1.67%; with Trypanosoma cruzi it was -1.66%; in [5] it was 0.955%. The Percent Effect was 17.3% in test [6]; -39.2% in the test filed under Homo sapiens; -1.08% in test [7]; 5.13% in test [8]; 4.29% in [9].

As to `CNC(=O)C1Cn2ccnc2C2(CCN(CCF)CC2)O1` (stereo unspecified), the Percent Effect in test [1] was -1.42%; in test [2] it was 5.2%; in [3], 2.6%; in [4], -5.27%; in the test on Trypanosoma cruzi, -8.97%; in [5] it was 0.645%. Moreover, the Percent Effect was 13.1% in [6]; 15.2% in the test listed under Homo sapiens; 3.17% in test [7]; 3.85% in [8]; -5.68% in test [9].

As for `COc1nn(C)c2c1CCCN(C(=O)c1ccccc1)C2`, the Percent Effect is -4.93% in test [1]; 2.7% in [2]; -0.442% in test [3]; -2.98% in test [4]; -1.76% in the test with Trypanosoma cruzi; -1.25% in test [5]. In addition, the Percent Effect in test [6] was -1.27%; in the test filed under Homo sapiens, 3.41%; in [7], 4.95%; in test [8] it was 1.22%; in [9], -2.72%.

For `CCN1CCCn2c(nc(CNC(=O)c3ccsc3)cc2=O)C1`, the Percent Effect is -4.67% in test [1]; 13.5% in test [2]; 7.54% in [3]; 3.9% in test [4]; -0.0978% in the test with Trypanosoma cruzi; 9.24% in [5]. Besides, the Percent Effect was 13.1% in test [6]; -1.85% in the test filed under Homo sapiens; 3.24% in [7]; 17.9% in test [8]; -0.449% in [9].

As for `COCCN1C[C@@H]2CCCO[C@@H]2[C@H](N(C)Cc2ccco2)C1`, the Percent Effect was -2.66% in [1]; 10.7% in test [2]; 1.93% in test [3]; -6.59% in [4]; 2.56% in the test on Trypanosoma cruzi; 50.6% in test [5]. Besides, the Percent Effect in [6] is 11%; in the test listed under Homo sapiens it was 16.7%; in test [7] it was 7.45%; in test [8], 16.7%; in test [9], -2.07%.
